Data reported in the supplement of paper PMC6279402.
± gives the standard deviation of the averaged measurements.

System: A549
Test: relative viability (normalised to negative control = 1, bortezomib = 0) (fraction); higher = less cytotoxic
Conditions: inflammatory serum-free RHB-A with cytokines + LPS, 5 d + 24 h CellTiter-Blue
[1] = compound 30 nM, GSK126 pretreatment: 5 uM GSK126
[2] = compound 30 nM, GSK126 pretreatment: none (vehicle)
[3] = compound 300 nM, GSK126 pretreatment: 5 uM GSK126
[4] = compound 300 nM, GSK126 pretreatment: none (vehicle)

Structure (SMILES): CS(=O)(=O)CCNCc1ccc(-c2ccc3ncnc(Nc4ccc(OCc5cccc(F)c5)c(Cl)c4)c3c2)o1 [Lapatinib ditosylate; Lapatinib; Lapatinib Ditosylate]
- relative viability [1]: 0.811 ± 0.091
- relative viability [2]: 0.826 ± 0.083
- relative viability [3]: 0.594 ± 0.11
- relative viability [4]: 0.562 ± 0.057

Structure (SMILES): CN(Cc1cnc2nc(N)nc(N)c2n1)c1ccc(C(=O)N[C@@H](CCC(=O)O)C(=O)O)cc1 [Methotrexate hydrate; Methotrexate]
- relative viability [1]: 0.813 ± 0.055
- relative viability [2]: 0.84 ± 0.052
- relative viability [3]: 0.797 ± 0.17
- relative viability [4]: 0.947 ± 0.086

Structure (SMILES): Nc1cc(C(F)(F)F)c(-c2cc(N3CCOCC3)nc(N3CCOCC3)n2)cn1
- relative viability [1]: 0.85 ± 0.082
- relative viability [2]: 0.771 ± 0.058
- relative viability [3]: 0.664 ± 0.064
- relative viability [4]: 0.751 ± 0.052

Structure (SMILES): Cc1ccc(NC(=O)c2ccc(CN3CCN(C)CC3)cc2)cc1Nc1nccc(-c2cccnc2)n1
- relative viability [1]: 0.902 ± 0.12
- relative viability [2]: 0.867 ± 0.096
- relative viability [3]: 0.976 ± 0.13
- relative viability [4]: 1 ± 0.093

Structure (SMILES): CC(C)C[C@H](NC(=O)[C@H](CCc1ccccc1)NC(=O)CN1CCOCC1)C(=O)N[C@@H](Cc1ccccc1)C(=O)N[C@@H](CC(C)C)C(=O)[C@@]1(C)CO1 [Carfilzomib]
- relative viability [1]: -0.00043 ± 0.0042
- relative viability [2]: 0.0294 ± 0.0064
- relative viability [3]: -0.00389 ± 0.00043
- relative viability [4]: -0.00499 ± 0.0011

Structure (SMILES): Cc1cnc(Nc2ccc(N3CCN(C)CC3)cc2)nc1Nc1cccc(S(=O)(=O)NC(C)(C)C)c1
- relative viability [1]: 1.22 ± 0.15
- relative viability [2]: 1.2 ± 0.08
- relative viability [3]: 1.2 ± 0.023
- relative viability [4]: 1.27 ± 0.053

Structure (SMILES): O=c1[nH]c(=O)n([C@H]2C[C@H](O)[C@@H](CO)O2)cc1F [Floxuridine]
- relative viability [1]: 0.895 ± 0.018
- relative viability [2]: 0.886 ± 0.058
- relative viability [3]: 0.903 ± 0.037
- relative viability [4]: 0.908 ± 0.05

Structure (SMILES): NC1(c2ccc(-c3nc4ccn5c(=O)[nH]nc5c4cc3-c3ccccc3)cc2)CCC1
- relative viability [1]: 0.679 ± 0.074
- relative viability [2]: 0.691 ± 0.063
- relative viability [3]: 0.387 ± 0.011
- relative viability [4]: 0.522 ± 0.067

Structure (SMILES): Cn1cnc(-c2cc3nccc(Oc4ccc(NC(=S)NC(=O)Cc5ccccc5)cc4F)c3s2)c1
- relative viability [1]: 0.819 ± 0.071
- relative viability [2]: 0.832 ± 0.051
- relative viability [3]: 0.838 ± 0.093
- relative viability [4]: 0.945 ± 0.065

Structure (SMILES): CN(C)c1nc(N(C)C)nc(N(C)C)n1 [Altretamine]
- relative viability [1]: 0.861 ± 0.011
- relative viability [2]: 0.87 ± 0.045
- relative viability [3]: 0.931 ± 0.02
- relative viability [4]: 0.887 ± 0.095

Structure (SMILES): Cc1cc(Nc2nc(N[C@@H](C)c3ccc(F)cc3)c(C#N)cc2F)n[nH]1
- relative viability [1]: 1.23 ± 0.055
- relative viability [2]: 1.16 ± 0.11
- relative viability [3]: 0.269 ± 0.021
- relative viability [4]: 0.309 ± 0.027

Structure (SMILES): O=C1NC(=O)/C(=C\c2ccc3nccnc3c2)S1
- relative viability [1]: 0.877 ± 0.1
- relative viability [2]: 0.854 ± 0.032
- relative viability [3]: 0.915 ± 0.14
- relative viability [4]: 0.946 ± 0.17

Structure (SMILES): COc1cc2ncnc(Nc3cccc(Br)c3)c2cc1OC
- relative viability [1]: 0.996 ± 0.044
- relative viability [2]: 0.976 ± 0.048
- relative viability [3]: 0.537 ± 0.17
- relative viability [4]: 0.701 ± 0.086

Structure (SMILES): CCN(CC)CCCC(C)Nc1c2ccc(Cl)cc2nc2ccc(OC)cc12 (stereo unspecified)
- relative viability [1]: 0.836 ± 0.066
- relative viability [2]: 0.847 ± 0.051
- relative viability [3]: 1.02 ± 0.091
- relative viability [4]: 1.02 ± 0.11

Structure (SMILES): C=CC(=O)N1CCC[C@@H](n2nc(-c3ccc(Oc4ccccc4)cc3)c3c(N)ncnc32)C1
- relative viability [1]: 0.769 ± 0.14
- relative viability [2]: 0.718 ± 0.11
- relative viability [3]: 0.429 ± 0.02
- relative viability [4]: 0.41 ± 0.048

Structure (SMILES): O=C1c2ccccc2-c2n[nH]c3cccc1c23
- relative viability [1]: 0.785 ± 0.1
- relative viability [2]: 0.796 ± 0.078
- relative viability [3]: 0.801 ± 0.075
- relative viability [4]: 0.894 ± 0.15

Structure (SMILES): CN1CCN(CCOc2cc(OC3CCOCC3)c3c(Nc4c(Cl)ccc5c4OCO5)ncnc3c2)CC1 [AZD0530(Saracatinib)]
- relative viability [1]: 0.831 ± 0.073
- relative viability [2]: 0.827 ± 0.071
- relative viability [3]: 0.746 ± 0.057
- relative viability [4]: 0.914 ± 0.038

Structure (SMILES): Cc1c2oc3c(C)ccc(C(=O)N[C@@H]4C(=O)N[C@H](C(C)C)C(=O)N5CCC[C@H]5C(=O)N(C)CC(=O)N(C)[C@@H](C(C)C)C(=O)O[C@@H]4C)c3nc-2c(C(=O)N[C@@H]2C(=O)N[C@H](C(C)C)C(=O)N3CCC[C@H]3C(=O)N(C)CC(=O)N(C)[C@@H](C(C)C)C(=O)O[C@@H]2C)c(N)c1=O [Dactinomycin]
- relative viability [1]: -0.00158 ± 0.00097
- relative viability [2]: 0.00574 ± 0.0057
- relative viability [3]: -0.00171 ± 0.00059
- relative viability [4]: 0.00607 ± 0.0081

Structure (SMILES): CC(=O)O[C@H]1C(=O)[C@@]2(C)[C@H]([C@H](OC(=O)c3ccccc3)[C@]3(O)C[C@H](OC(=O)[C@H](O)[C@@H](NC(=O)c4ccccc4)c4ccccc4)C(C)=C1C3(C)C)[C@]1(OC(C)=O)CO[C@@H]1C[C@@H]2O [Paclitaxel; Taxol]
- relative viability [1]: 0.391 ± 0.044
- relative viability [2]: 0.242 ± 0.009
- relative viability [3]: 0.368 ± 0.077
- relative viability [4]: 0.301 ± 0.048
